# Reference: PubChem BioAssay (NCI)
# This is part of a sample that, as a whole, favours compounds with a hit. Of some 83,000 tested, about 20% had one in any assay.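 Note: values are percent growth. 100 is the growth of untreated cells, values between 100 and 0 indicate rising inhibition; between -100 and 0 indicates cell death.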 Unmarked numbers belong to inactive results. Calls of active or inactive are those of the source. The calls were made as follows: active = growth percent below 10; inactive = the rest.
# How the values were obtained:
# Experiment in all cases: NCI-60 one-dose screen, 48 h (100 = growth as untreated, 0 = no growth, -100 = all killed)
# Details in all cases: 10 µM unless noted
# [1] = tested on: NCI-H23 lung
# [2] = tested on: NCI-H226 lung
# [3] = tested on: NCI-H322M lung
# [4] = tested on: HOP-62 NSCLC
# [5] = tested on: NCI-H460 lung
# [6] = tested on: HOP-92 NSCLC
# [7] = tested on: NCI-H522 lung
# [8] = tested on: A549/ATCC NSCLC
# [9] = tested on: 786-0 renal
# [10] = tested on: COLO 205 colon
Structure (SMILES),growth [1],growth [2],growth [3],growth [4],growth [5],growth [6],growth [7],growth [8],growth [9],growth [10]
CCCCCCCCCC(=O)Oc1ccc(/C(=C(/C)c2ccccc2)c2ccc(OCCN3CCCC3)cc2)cc1,26.8%,65.7%,32.8%,-1.82% (active),-7.47% (active),-19% (active),-26.3% (active),11.3%,-58.6% (active),-57.1% (active)
CSc1[nH]c2ncnc(N)c2c1C#N,91.4%,73.6%,82.9%,94.9%,99.6%,118%,82.6%,101%,99.7%,117%
Cc1ccc(NC(=O)c2sc3nc4c(cc3c2N)C(=O)CCC4)cc1C,32.7%,80.2%,42.5%,23.5%,7.88% (active),90.8%,-9.22% (active),19.5%,37.4%,-25.2% (active)
O=C(CN1CCN(c2cc3c(cc2F)c(=O)c(C(=O)O)cn3C2CC2)CC1)Nc1nc(-c2ccc(Cl)cc2)cs1,16.5%,43.3%,28.1%,25.7%,6.86% (active),-5.35% (active),6.46% (active),11.4%,29.1%,63.2%
CN(C)CCOc1ccc(-c2nc3ccc(-c4nc5ccc(N6CCN(C)CC6)cc5[nH]4)cc3[nH]2)cc1,76.9%,28.7%,77.8%,69.9%,56%,61.7%,59.9%,64.4%,86.4%,44.5%
CN(C)c1ccc(/C=C\C2=[N+](C)c3ccccc3C2(C)C)cc1,7.51% (active),16.3%,23.7%,13.6%,4.52% (active),-15.6% (active),-23.7% (active),2.47% (active),18.1%,-78.8% (active)
O=C(O)c1ccccc1Nc1cccc(S(F)(F)(F)(F)F)c1,96.8%,88.9%,101%,88.4%,102%,96.1%,61.9%,84.2%,110%,104%
CC(=O)OCC(=O)C1CCC=CC1OC(C)=O (stereo not given),97.7%,92.6%,88.8%,86.3%,108%,98.9%,75.1%,94.4%,99.2%,110%
CCOC(=O)C(C#N)C1CCCCC1 (stereo not given),93.6%,83.4%,92.1%,90.4%,123%,80.7%,96.9%,105%,105%,127%
S=c1[nH]nc(CSc2ncnc3c2c(-c2ccccc2)cn3-c2ccc(Cl)cc2)o1,92.7%,89.5%,97.9%,91%,99.4%,92.9%,89.5%,98.5%,102%,99.1%
CC1(C)OCC2OC3(C(=O)O)OC(C)(C)OC3C2O1 (stereo not given),102%,106%,93%,101%,110%,116%,84.6%,98.1%,103%,106%
